Results filed as inconclusive are left out. The source made the active and inactive calls. The call rests on the fitted dose curve; in most records, active means well fitted cell-killing curve with a large enough effect in the repeat runs (not every such curve was filed as active); inconclusive means weak or mixed curves, or effect the other way; inactive means no such curve, though single readings can be large or run the other way.
Assay: qHTS assay to identify small molecule antagonists of the estrogen related receptor signaling pathway with the pleiotropic PPARgamma coactivator (PGC) from Tox21 10K library - cell viability counter screen (AID 1224840); further: nearly all actives have a fitted effect of over 40% in size
Details: PGC/ERR reporter cells viability, CellTiter-Fluor, 17.5 h; series mostly up to 92.4 µM; viability change, negative = cytotoxic: at the top concentration
Source text: National Center for Advancing Translational Sciences [NCATS]
NIH Chemical Genomics Center [NCGC]
U.S. Environmental Protection Agency [EPA]
National Institutes of Environmental Health Sciences [NIEHS]
National Toxicology Program [NTP]
U.S. Food and Drug Administration [FDA]
Estrogen related receptors (ERRs), the first orphan nuclear receptors discovered, play an important role in the control of cellular energy metabolism. ERRs are required for high-energy production in response to the environmental challenges. The pleiotropic PPARgamma coactivator (PGC) is a major partner of ERR and a key regulator in energy homeostasis. Together they have been implicated in the etiology of metabolic disorders such as Type 2 diabetes and metabolic syndrome. ERR-alpha was also identified as an adverse marker for breast cancer progression; ERR-alpha-positive tumors have a poor prognosis. To screen and to identify environmental compounds that perturb the ERR and PGC/ERR signaling pathways could provide valuable information for potential therapeutic or preventive measures in the treatment of metabolic disease. To differentiate true PGC/ERR antagonists or agonist from cytotoxic substances, the assay is multiplexed with cell viability assay.
Tox21 Assay Protocol Summary:
The PGC/ERR cells were dispensed at 2,000 cells/5 ul/well in 1536-well white plates using a Multidrop dispenser. After the assay plates were incubated at a 37 C/5% CO2 incubator for 6 hours, 23 nL of compounds dissolved in DMSO, positive and negative controls or DMSO only was transferred to the assay plate by a pin tool. The plates were incubated at 37 C for 17.5 hours. 1 ul/well of CellTiter-Fluor reagent was added into the assay plates using a Flying Reagent Dispenser. After 30-minute incubation at 37 C/5% CO2, the fluorescence intensity in the plates was measured using a ViewLux plate reader.
With `Nc1ncn([C@H]2C[C@H](O)[C@@H](CO)O2)c(=O)n1` the “viability change, negative = cytotoxic” value was 2.42% [at 42.5 µM] (inactive).
For `COc1ccc(C)cc1[N+](=O)[O-]`, the “viability change, negative = cytotoxic” value was 7.56% (inactive).
With `Brc1c2ccccc2cc2ccccc12` the “viability change, negative = cytotoxic” value was 1.61% (inactive).
For `Cc1ccccc1S(=O)(=O)O`, the “viability change, negative = cytotoxic” value was 9.74% (inactive).
With `O=C(NCCO[N+](=O)[O-])c1cccnc1` the “viability change, negative = cytotoxic” value was -5.46% [at 42.5 µM] (inactive).
For `CCCCCCCN`, the “viability change, negative = cytotoxic” value was 3.26% (inactive).
For `C=CC(=O)OCCOc1ccccc1`, the “viability change, negative = cytotoxic” value was -11.9% (inactive).
With `CNCCCN1c2ccccc2CCc2ccccc21` the “viability change, negative = cytotoxic” value was -17.9% [at 42.5 µM] (inactive).
With `CN1Cc2cc(C(=O)N3CCC(C4CCNCC4)CC3)ccc2NC(CC(=O)O)C1=O` (stereo not given) the “viability change, negative = cytotoxic” value was -5.39% [at 42.5 µM] (inactive).
With `O=C(O)c1ccccc1Cl` the “viability change, negative = cytotoxic” value was 5.51% (inactive).
For `Nc1c(CC(=O)O)cccc1C(=O)c1ccc(Br)cc1`, the “viability change, negative = cytotoxic” value was -2.62% [at 42.5 µM] (inactive).
With `O=C1CCC(=O)O1` the “viability change, negative = cytotoxic” value was 0.685% (inactive).
In the case of `CCC(C)O` (stereo not given), the “viability change, negative = cytotoxic” value is reported as 1.86% (inactive).
For `Nc1ccccc1S(=O)(=O)c1ccccc1`, the “viability change, negative = cytotoxic” value was -8.77% (inactive).
In the case of `CCOC(=O)c1cccnc1`, the “viability change, negative = cytotoxic” value is reported as 0.964% [at 42.5 µM] (inactive).
For `O=C(O)c1ccc(S(=O)(=O)O)cc1C(=O)O`, the “viability change, negative = cytotoxic” value was 6.82% (inactive).
In the case of `Nc1ccc(S(=O)(=O)Nc2ccccc2)cc1`, the “viability change, negative = cytotoxic” value is reported as 14.3% [at 42.5 µM] (inactive).
With `CCCCCCCCCCCC(=O)OC[C@@H](O)[C@H]1OC[C@H](OCCO)[C@H]1OCCO` the “viability change, negative = cytotoxic” value was 2.76% (inactive).
In the case of `CCCCC(=O)OCC(=O)[C@H]1[C@H](C)C[C@H]2[C@@H]3C[C@H](F)C4=CC(=O)C=C[C@]4(C)[C@@]3(F)[C@@H](O)C[C@@]21C`, the “viability change, negative = cytotoxic” value is reported as 8.42% [at 42.5 µM] (inactive).
For `CC(=O)NO`, the “viability change, negative = cytotoxic” value was 6.12% [at 42.5 µM] (inactive).
For `COc1ccc(S(=O)(=O)N2C(=O)[C@@](c3ccccc3OC)(N3C[C@H](O)C[C@H]3C(=O)N(C)C)c3cc(Cl)ccc32)c(OC)c1`, the Potency was 30.6 µM (active).
In the case of `O=C(O)CNCC(=O)O`, the viability change, negative = cytotoxic is reported as 0.614% [at 8.39 µM] (inactive).
With `CCCC(=O)Nc1ccc(O)c(C(C)=O)c1` the “viability change, negative = cytotoxic” value was 6.4% [at 42.5 µM] (inactive).
With `CNC(=O)CN(CCN(CCN(CC(=O)[O-])CC(=O)NC)CC(=O)[O-])CC(=O)[O-].O.[Gd+3]` the “viability change, negative = cytotoxic” value was 9.96% [at 42.5 µM] (inactive).
With `CC(C)Cc1ccc(C(C)C(=O)OCc2ccccn2)cc1` (stereo not given) the “viability change, negative = cytotoxic” value was 6.17% [at 42.5 µM] (inactive).
For `ClCCOCCOCCCl`, the “viability change, negative = cytotoxic” value was -3.97% (inactive).
In the case of `CCCCCCCCCCCCN1CCCCCC1=O`, the “viability change, negative = cytotoxic” value is reported as 0.431% (inactive).
With `Cc1ccc(C(=O)Oc2ccc(C(O)CNC(C)(C)C)cc2OC(=O)c2ccc(C)cc2)cc1` (stereo not given) the “viability change, negative = cytotoxic” value was -0.154% [at 42.5 µM] (inactive).
In the case of `CCCCNc1ccc(C(=O)OCCOCCOCCOCCOCCOCCOCCOCCOCCOC)cc1`, the “viability change, negative = cytotoxic” value is reported as -4.41% [at 42.5 µM] (inactive).
With `C=C1[C@H]2CC[C@@H]3[C@H]2C(C)(C)CCC[C@]13C` the “viability change, negative = cytotoxic” value was -0.337% (inactive).
For `C=CCOc1ccccc1OCC(O)CNC(C)C` (stereo not given), the “viability change, negative = cytotoxic” value was -4.83% [at 42.5 µM] (inactive).
In the case of `O=C(O)C1(C(=O)Nc2ccc(Cl)cc2Cl)CC1`, the “viability change, negative = cytotoxic” value is reported as -22.1% (inactive).
With `NCC(=O)O` the viability change, negative = cytotoxic was 0.187% [at 19 µM] (inactive).
With `C[N+]1(C)CCC(OC(=O)C(O)(c2ccccc2)C2CCCC2)C1` (stereo not given) the “viability change, negative = cytotoxic” value was 3.79% [at 42.5 µM] (inactive).
In the case of `C[N+]1(CC2COC(c3ccccc3)(C3CCCCC3)O2)CCCCC1` (stereo not given), the “viability change, negative = cytotoxic” value is reported as 2.86% [at 42.5 µM] (inactive).
For `COc1cc2nc(N(C)CCCNC(=O)C3CCCO3)nc(N)c2cc1OC` (stereo not given), the “viability change, negative = cytotoxic” value was -0.953% [at 42.5 µM] (inactive).
In the case of `OC(C#CCN1CCCC1)(c1ccccc1)c1ccccc1`, the “viability change, negative = cytotoxic” value is reported as -1.49% [at 42.5 µM] (inactive).
In the case of `CC[N+](C)(CC)CCOC(=O)C(O)(c1ccccc1)C1CCCCC1` (stereo not given), the “viability change, negative = cytotoxic” value is reported as -1.65% [at 42.5 µM] (inactive).
For `CCCCc1nc2cccnc2n1Cc1ccc(-c2ccccc2-c2nnn[nH]2)cc1`, the “viability change, negative = cytotoxic” value was -9.96% (inactive).
In the case of `COc1cc(Cl)ccc1Oc1ccc(Cl)cc1Cl`, the “viability change, negative = cytotoxic” value is reported as 0.872% (inactive).

Source: PubChem BioAssay (Tox21)
On the % scale 0 is the no-effect control and ±100 the full control effect; potency means the concentration at half of the fitted maximal effect.
